Consider eleven molecules from PubChem BioAssay (EPA / NIEHS).

Structures are written as SMILES. Where “and” joins values, the source holds several entries; their conditions need not be identical. Identical values can stand only once. Records with an inconclusive call do not appear. A structure can be active in one record and inactive in another. Calls of active or inactive are those of the source. The calls were made as follows, unless noted: active = hit-call score of the fitted dose curve at least 0.9, where 1 is the maximum; inactive = score below 0.9.

Read-out in experiment [1]: Collagen I, COL1A1 (gene 1277)
In words: BSK_MyoF_CollagenI: BioMAP Diversity Plus: MyoF Assay for Collagen I Biomarker Activity (AID 2284238). Conditions: primary human lung fibroblasts. In short, it runs like this:
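ELISA readout of Collagen I after 24 h chemical treatment of primary human lung fibroblast cultures; gain of signal scored relative to DMSO vehicle baseline.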

Read-out in experiment [2]: Collagen III, COL3A1 (gene 1281)
In words: BSK_MyoF_CollagenIII: BioMAP Diversity Plus: MyoF Assay for Collagen III Biomarker Activity (AID 2284239). Conditions: primary human lung fibroblasts. In short, it runs like this:
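Lung fibroblast culture; 24 h compound exposure; collagen III by ELISA; gain-of-signal fit vs DMSO baseline.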

Read-out in experiment [3]: Interleukin 17F (IL17F), IL17F (gene 112744)
Put plainly: BSK_BT_xIL17F: BioMAP Diversity Plus: BT Assay for Interleukin 17F (IL17F) Biomarker Activity (AID 2284243). The conditions noted are these: primary human B cells with PBMC. In short, it runs like this:
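Secreted IL-17F, read on LumineX xMAP beads, was taken as the endpoint. Cultures combined human B cells and peripheral blood mononuclear cells, sampled 24 hours after dosing, with DMSO serving as negative control.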

Read-out in experiment [4]: Actin alpha 1 (ACTA1), ACTA1 (gene 58)
Put plainly: BSK_MyoF_ACTA1: BioMAP Diversity Plus: MyoF Assay for Actin alpha 1 (ACTA1) Biomarker Activity (AID 2284244). The conditions noted are these: primary human lung fibroblasts. The method, boiled down:
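Cells were exposed to chemical for 24 h before a-SMA levels were quantified by ELISA in human lung fibroblasts. Increases were fitted against DMSO as negative control; parallel SRB staining (0.1% after 10% TCA fixation, 560 nm) assessed cytotoxicity.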

Read-out in experiment [5]: Interleukin 2 (IL2), IL2 (gene 3558)
Put plainly: BSK_BT_xIL2: BioMAP Diversity Plus: BT Assay for Interleukin 2 (IL2) Biomarker Activity (AID 2284245). Conditions: primary human B cells with PBMC. In short, it runs like this:
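The BT system combines human B cells with peripheral blood mononuclear cells. Twenty-four hours after chemical dosing, secreted IL-2 was measured with xMAP bead technology, and responses were analyzed as increases over DMSO controls.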

Read-out in experiment [6]: Basic fibroblast growth factor (bFGF), FGF2 (gene 2247)
Put plainly: BSK_MyoF_bFGF: BioMAP Diversity Plus: MyoF Assay for Basic fibroblast growth factor (bFGF) Biomarker Activity (AID 2284246). The conditions noted are these: primary human lung fibroblasts. In short, it runs like this:
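Chemicals are added to human lung fibroblast cultures and incubated 24 h. bFGF is then measured by ELISA, while parallel cultures receive SRB staining for total protein as a cytotoxicity check. Data are fitted upward against DMSO.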

Read-out in experiment [7]: Plasminogen activator inhibitor-1 (PAI1), SERPINE1 (gene 5054)
Put plainly: BSK_MyoF_PAI1: BioMAP Diversity Plus: MyoF Assay for Plasminogen activator inhibitor-1 (PAI1) Biomarker Activity (AID 2284256).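 As to outcome: PAI-1 protein level measured by ELISA in fibroblast cultures; PAI-1 read 24 h after compound addition.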 The conditions noted are these: primary human lung fibroblasts. In short, it runs like this: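 MyoF lung fibroblasts, human primary; compound 24 h; PAI-1 ELISA; positive-direction fit vs DMSO baseline; parallel SRB total-protein staining for cytotoxicity.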

Read-out in experiment [8]: Monokine induced gamma interferon (MIG), CXCL9 (gene 4283)
In words: BSK_KF3CT_MIG: BioMAP Diversity Plus: KF3CT Assay for Monokine induced gamma interferon (MIG) Biomarker Activity (AID 2284248). The conditions noted are these: primary human keratinocytes with fibroblasts. The method, boiled down:
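ELISA read-out of MIG after 24 h chemical exposure of human skin primary co-culture (keratinocytes, foreskin fibroblasts). Gain of signal relative to DMSO negative control was analysed.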

Read-out in experiment [9]: Vascular cell adhesion molecule 1 (VCAM1), VCAM1 (gene 7412)
Put plainly: BSK_BF4T_VCAM1: BioMAP Diversity Plus: BF4T Assay for Vascular cell adhesion molecule 1 (VCAM1) Biomarker Activity (AID 2284249). Conditions: primary human bronchial epithelial cells with fibroblasts. The method, boiled down: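 Cell-surface VCAM-1 quantified by ELISA after 24 h chemical exposure of human bronchial epithelial/dermal fibroblast co-cultures, with SRB staining in parallel wells for cytotoxicity; DMSO baseline, positive-direction fitting.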

Read-out in experiment [10]: Collagen I, COL1A1 (gene 1277)
In words: BSK_hDFCGF_CollagenI: BioMAP Diversity Plus: hDFCGF Assay for Collagen I Biomarker Activity (AID 2284250). The conditions noted are these: primary human foreskin fibroblasts. In short, it runs like this:
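Collagen I ELISA, primary human foreskin fibroblasts, 24 h chemical exposure, DMSO = negative control/baseline, positive fitting direction.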

Read-out in experiment [11]: Interferon-inducible T-cell alpha chemoattractant (ITAC), CXCL11 (gene 6373)
Put plainly: BSK_hDFCGF_ITAC: BioMAP Diversity Plus: hDFCGF Assay for Interferon-inducible T-cell alpha chemoattractant (ITAC) Biomarker Activity (AID 2284251). The conditions noted are these: primary human foreskin fibroblasts. In short, it runs like this: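 I-TAC levels were read by ELISA on human dermal foreskin fibroblast primary cultures 24 h after dosing, analysed against DMSO in the positive direction. Cytotoxicity was assessed alongside by sulforhodamine B total-protein staining.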

Read-out in experiment [12]: Plasminogen activator inhibitor-1 (PAI1), SERPINE1 (gene 5054)
Put plainly: BSK_KF3CT_PAI1: BioMAP Diversity Plus: KF3CT Assay for Plasminogen activator inhibitor-1 (PAI1) Biomarker Activity (AID 2284252). The conditions noted are these: primary human keratinocytes with fibroblasts. The method, boiled down:
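Cells (human keratinocytes co-cultured with foreskin fibroblasts) are exposed to test chemical for 24 h. PAI-1 is then measured by ELISA and analysed for signal gain against DMSO.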

Read-out in experiment [13]: Monocyte Chemoattractant Protein-1 (MCP1), CCL2 (gene 6347)
In words: BSK_IMphg_MCP1: BioMAP Diversity Plus: IMphg Assay for Monocyte Chemoattractant Protein-1 (MCP1) Biomarker Activity (AID 2284253). Conditions: primary human endothelial cells with macrophages. The method, boiled down: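 ELISA readout of MCP-1 at 24 hours in IMphg co-cultures of venular endothelial cells and macrophages, normalised to DMSO; parallel cultures stained with sulforhodamine B for overt cytotoxicity.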

Read-out in experiment [14]: Interleukin-8 (IL8), CXCL8 (gene 3576)
In words: BSK_KF3CT_IL8: BioMAP Diversity Plus: KF3CT Assay for Interleukin-8 (IL8) Biomarker Activity (AID 2284254). Conditions: primary human keratinocytes with fibroblasts. The method, boiled down:
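IL-8 read-out: ELISA, 24 h post-dose, human skin primary co-culture (keratinocytes + foreskin fibroblasts). DMSO = baseline; positive-direction fit.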

Read-out in experiment [15]: Macrophage Inflammatory Protein-1 Alpha (MIP1a), CCL3 (gene 6348)
Put plainly: BSK_IMphg_MIP1a: BioMAP Diversity Plus: IMphg Assay for Macrophage Inflammatory Protein-1 Alpha (MIP1a) Biomarker Activity (AID 2284255). Conditions: primary human endothelial cells with macrophages. The method, boiled down:
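MIP-1a protein levels were quantified by ELISA after 24 h treatment of human endothelial cell–macrophage co-cultures, compared with DMSO. Parallel cultures were fixed with TCA and stained with 0.1% SRB to gauge overt cytotoxicity.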

Read-out in experiment [16]: CD69, CD69 (gene 969)
In words: BSK_IMphg_CD69: BioMAP Diversity Plus: IMphg Assay for CD69 Biomarker Activity (AID 2284257). Conditions: primary human endothelial cells with macrophages. The method, boiled down:
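Readout is ELISA for CD69 in primary human venular endothelial cell/macrophage co-culture, taken at 24 h post-dosing. SRB staining of parallel cultures gauged overt cytotoxicity; signal increase versus DMSO defined activity.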

The nature of experiment [17]: CCTE_Mundy_HCI_Cortical_NOG_BPCount: CCTE's Neurite Outgrowth Assay in rat cortical cells for Branch Point Count, Mundy Lab (AID 2284237).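 Also: branch points counted about two days after chemical exposure.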 The method, boiled down: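 Measured 50.33 h after dosing, this morphology endpoint uses rat primary cortical cultures labelled for betaIII-tubulin. Branch points are quantified by high-content imaging, with DMSO as negative control and baseline.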

The nature of experiment [18]: CCTE_Mundy_HCI_hNP1_Casp3_7: CCTE's Caspase-Glo 3/7 Assay in human neuroprogenitor cells for Apoptosis, Mundy Lab (AID 2284240). In short, it runs like this: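 Apoptosis is scored by activated caspase-3/7 luminescence in WA09-derived neural progenitor cells, measured 26.5 h after chemical dosing. Values represent gain of signal relative to DMSO vehicle.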
The nature of experiment [19]: CCTE_Mundy_HCI_hNP1_CellTiter: CCTE's Cell Titer-Glo 2 Assay in human neuroprogenitor cells for Viability, Mundy Lab (AID 2284241; active = hit-call score of the fitted dose curve at least 0.9, where 1 is the maximum). The method, boiled down: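 Human neural progenitor cells (hNP1, WA09-derived) were plated on poly-L-ornithine/laminin and grown 40 to 44 hours at 37 °C, 5% CO2 before chemical addition. Twenty-four hours later, ATP was measured by CellTiter-Glo luminescence; loss of signal versus DMSO indicates reduced viability.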
(In general: In ATP-based viability assays light output follows the ATP content of the culture.)

The nature of experiment [20]: CCTE_Mundy_HCI_Cortical_Synap_Neur_Matur_NeuronCount: CCTE's Synaptogenesis and Neurite Maturation Assay in rat cortical cells for Neuron Count, Mundy Lab (AID 2284242; active = hit-call score of the fitted dose curve at least 0.9, where 1 is the maximum;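 as to AC50: neuron number from Hoechst nuclei and MAP2 staining by high-content imaging; hits reduce neuron count versus DMSO baseline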). The method, boiled down:
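Cortical cells from rat are plated, treated with AraC at DIV 5, and exposed to test chemicals with a media change at DIV 7. At DIV 12 they are fixed and immunostained (MAP2, synaptophysin), and imaged neuron counts are compared against DMSO controls.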

As usually defined, the AC50 is the concentration at which the activity in the assay is half-maximal. On to `O=C(OC1CCCCC1)c1ccccc1C(=O)OC1CCCCC1`, for which the AC50 is 13 µM (active) in [1]; 16.6 µM (active) in experiment [2]; 30.8 µM (active) in [3]; 12.5 µM (active) in experiment [4]; 30.9 µM (active) in experiment [5]; 20.9 µM (active) in [7]. The result in experiment [6] was inactive.
Regarding `NC(=S)Nc1ccccc1`, the result in [1], in experiment [2], in [3], in [4], in experiment [5] and in experiment [6] was inactive. Besides, the result in experiment [7] was inactive.
Take `O=C(O)C(F)(F)C(F)(F)C(F)(F)C(F)(F)C(F)(F)C(F)(F)C(F)(F)C(F)(F)C(F)(F)C(F)(F)F`: the AC50 was 2.19 µM (active) and 2.25 µM (active) in [1]; 2.59 µM (active) and 2.58 µM (active) in [2]; 2.74 µM (active) and 2.55 µM (active) in experiment [4]; 5.14 µM (active) and 6.09 µM (active) in experiment [6]; 6.52 µM (active) and 5.48 µM (active) in experiment [8]; 4.89 µM (active) and 5.89 µM (active) in experiment [9]. In addition, the AC50 is 3.39 µM (active) in experiment [10]; 5.59 µM (active) in [11]; 2.66 µM (active) and 4.56 µM (active) in experiment [12]; 3.33 µM (active) and 5.2 µM (active) in experiment [14]; 5.52 µM (active) and 6.52 µM (active) in experiment [7]. The result in experiment [3], in experiment [5], in experiment [10], in [13], in [15] and in [16] was inactive.
For the molecule `O=C1C2(Cl)C3(Cl)C4(Cl)C(Cl)(Cl)C5(Cl)C3(Cl)C1(Cl)C5(Cl)C24Cl` (stereo not given), the AC50 in experiment [17] was 7.19 µM (active); in experiment [18] it was 20.1 µM (active); in experiment [19], 23.5 µM (active). For the same molecule, the result in experiment [20] was inactive.
For `COP(=O)(OC)O/C(=C\Cl)c1cc(Cl)c(Cl)cc1Cl`, the AC50 in experiment [17] was 31.1 µM (active) and 23 µM (active); in [18] it was 12.4 µM (active) and 70.3 µM (active); in experiment [19], 23.3 µM (active) and 89 µM (active); in experiment [20] it was 51.5 µM (active). The result in experiment [20] was inactive.
As to `CC(C)c1ccc(CO)cc1`, the result in experiment [1], in experiment [2], in experiment [3], in experiment [4], in experiment [5] and in experiment [6] was inactive. For the same molecule, the outcome in experiment [7] was inactive.
As for `CC1(C)Cc2cccc(O)c2O1`, the result in [1], in [2], in experiment [3], in experiment [4], in [5] and in experiment [6] was inactive. The result in experiment [7] was inactive.
In the case of `COc1cc(OC)nc(NC(=O)NS(=O)(=O)c2ncccc2C(=O)N(C)C)n1`, the outcome in experiment [1], in [2], in [3], in experiment [4], in experiment [5] and in [6] was inactive. Further, the outcome in [7] was inactive.
For `Oc1ccc(-c2ccccc2)cc1`, the outcome in [1], in [3], in experiment [4], in experiment [5], in [6] and in experiment [7] was inactive. Further, in experiment [2], the AC50 was 0.414 µM (active).
As to `C=C(C)C(=O)[O][Sn]([CH2]CCC)([CH2]CCC)[CH2]CCC`, the AC50 was 0.0846 µM (active) in [17], 2.77 µM (active) in [18], 0.335 µM (active) in experiment [19] and 0.0547 µM (active) in [20].
Regarding `O=C(O)C(F)(F)C(F)(F)C(F)(F)C(F)(F)C(F)(F)C(F)(F)F`, the result in experiment [1], in [2], in experiment [18], in [19], in [3] and in experiment [4] was inactive. In addition, the outcome in [5], in [6], in [8], in [9], in [10] and in experiment [11] was inactive. Further, the result in experiment [12], in experiment [13], in [14], in [15], in experiment [7] and in experiment [16] was inactive.
